# Source: PubChem BioAssay AID686964 (The Scripps Research Institute Molecular Screening Center, 2013)
# Hit rate of the full screen: of about 370,000 compounds, about 1,100 (0.3%) were called active. Cut-off read from the data, not from the text of the source: active = inhibition above about 13%; inactive = the rest. The list comes from a sample in which actives are over-represented; it also holds similar structures and randomly drawn compounds.
# Target: Methyl-CpG-binding domain protein 2 (Homo sapiens) (UniProt Q9UBB5)
# Test: inhibitors of MBD2 binding to methylated DNA, primary screen, biochemical, TR-FRET, DNA-binding domain, human (AID 686964)
# Conditions: MBD2 binding to methylated oligonucleotide, at 4.4 µM, hits give high values
# Chain of Methyl-CpG-binding domain protein 2 (Homo sapiens) (Q9UBB5 whole entry, looked up, the tested form may be a part): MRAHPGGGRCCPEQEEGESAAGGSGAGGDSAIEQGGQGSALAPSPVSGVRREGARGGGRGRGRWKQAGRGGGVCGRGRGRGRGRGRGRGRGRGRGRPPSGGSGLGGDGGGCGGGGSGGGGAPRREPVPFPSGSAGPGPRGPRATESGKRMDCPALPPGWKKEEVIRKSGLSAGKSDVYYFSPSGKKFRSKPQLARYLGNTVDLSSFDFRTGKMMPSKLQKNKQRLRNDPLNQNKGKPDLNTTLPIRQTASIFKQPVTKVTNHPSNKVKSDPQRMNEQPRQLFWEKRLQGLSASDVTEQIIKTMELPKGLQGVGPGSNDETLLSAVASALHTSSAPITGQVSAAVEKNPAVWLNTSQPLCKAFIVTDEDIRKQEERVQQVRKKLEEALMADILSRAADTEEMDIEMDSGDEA
row,SMILES,inhibition
1,CCOC(=O)CCP(=O)(O)C(O)(c1ccccc1)c1ccccc1,28.3% (active)
2,COc1ccccc1OCC(=O)Nc1c2c(nn1-c1ccc(F)cc1)CS(=O)(=O)C2,-1.49% (inactive)
3,O=C(CC1CCCCC1)Nc1c2c(nn1-c1ccc(F)cc1)CS(=O)(=O)C2,15.6% (active)
4,C=CC1=C(C(=O)O)N2C(=O)[C@@H](NC(=O)/C(=N/OCC(=O)O)c3csc(N)n3)[C@H]2SC1,73.1% (active)
5,CS(=O)(=O)N(C(=O)NC(=O)NC1CCS(=O)(=O)C1)C1CCCCC1 (configuration not stated),0.13% (inactive)
6,c1coc(CCNc2ncnc3ccc(-c4ccc5c(c4)OCO5)cc23)c1,-2.55% (inactive)
7,COC(=O)c1ccc2nc(-c3ccc(Cl)cc3)c(Cc3cccc(F)c3)n2c1,2.68% (inactive)
8,COc1ccccc1C(=O)NC1CCCCN(C(C)C)C1=O (configuration not stated),6.15% (inactive)
9,CCc1c(-c2ccc(F)cc2)ncn1Cc1cccc(-c2ccccc2)c1,1.61% (inactive)
10,Nc1ccccc1C(=O)NC1CCCCNC1=O (configuration not stated),16.1% (active)
11,Cc1cccc(S(=O)(=O)N(C)C[C@@H]2OCc3cnnn3CCCC(=O)N([C@H](C)CO)C[C@@H]2C)c1,3.06% (inactive)
12,COc1ccc(C2NC(=O)N(C)C(C)=C2[N+](=O)[O-])cc1 (configuration not stated),0.13% (inactive)
13,COc1ccc(NS(=O)(=O)c2cc3c(cc2C)N(C(C)=O)CCO3)cc1,-5.65% (inactive)
14,CCN1CCN(C(=O)N(Cc2ccc(Cl)cc2)S(=O)(=O)c2ccc(C)cc2)CC1,2.19% (inactive)
15,CC(=O)N1CCc2cc(S(=O)(=O)NCCC(=O)N3CCCC3)ccc21,0.46% (inactive)
16,Cc1ccc(C(=O)NNC(=O)c2ccncc2)cc1S(=O)(=O)N1CCCCC1,-3.54% (inactive)
17,C=CCN1C(=O)c2ccc(C(=O)N3CCC(C(=O)OCC)CC3)cc2C1=O,16.8% (active)
18,CCN(CC)S(=O)(=O)c1cc(C(=O)Nc2ccccn2)ccc1C,2.21% (inactive)
19,Cc1cc(NCCc2c[nH]c3ccccc23)ccc1Oc1cccnc1,-2.55% (inactive)
20,CCCc1nnc(SCC(=O)N2C(C)CCCC2C)n1CC (configuration not stated),3.6% (inactive)
21,C/C=C/c1ccc(OCCCCN2CCC(C)CC2)c(OC)c1,-2.18% (inactive)
22,CC(OC(=O)CCC(=O)c1ccccc1)C(=O)Nc1ccc(F)cc1 (configuration not stated),-0.7% (inactive)

row,SMILES,inhibition
1,COC(=O)C(=Nc1ccccc1)/C(C(=O)C(=O)N(C)c1ccccc1)=C(\O)c1ccc(Cl)cc1,-5.32% (inactive)
2,CN1C(=O)CN2CCc3ccccc3C2c2cc(Cl)ccc21 (configuration not stated),-5.25% (inactive)
3,CCOc1cc(-c2noc(CCCC(=O)NC3CCCCC3)n2)ccc1OC,20.2% (active)
4,CN(C(=O)COC(=O)c1cc(-c2ccco2)nc2ccccc12)C1CCS(=O)(=O)C1 (configuration not stated),17.8% (active)
5,CCCSc1nc2sc3c(c2c(=O)n1-c1ccc(OC)cc1)CCN(C)C3,-2% (inactive)
6,CCCCNC(=O)C[C@H]1C(=O)N(Cc2ccc(OC)cc2)C2=CCCC[C@@]21C(=O)OCC,-1.99% (inactive)
7,Cc1ccc(S(=O)(=O)N(CCc2ccccc2)c2ccc3c(c2)C2CC3CCN2C(=O)OCc2ccccc2)cc1 (configuration not stated),-6.75% (inactive)
8,COc1ccc(OCc2cc(C(=O)NCC3(C)COC3)no2)c(Cl)c1,17.4% (active)
9,Cc1cc(C(=O)NN=C/C=C/c2ccco2)n[nH]1,-1.33% (inactive)
10,O=C(Cc1ccc(Br)cc1)NCCN1CCOCC1,-0.23% (inactive)
11,CN(C)Cc1cn(-c2ccc(-c3noc4c3C(=O)N(CC(=O)N3CCOCC3)CC4)cc2)nn1,-2.86% (inactive)
12,COC(=O)c1ccc(SCc2ccccc2)nc1,-4.53% (inactive)
13,Cc1ccc(Cn2cc(COC(=O)N(C)Cc3ccccc3)nn2)cc1,3.5% (inactive)
14,CCOC(=O)C1CCN(C(=O)C(C)(C)NC(=O)Nc2ccccc2Cl)CC1,1.47% (inactive)
15,Cc1cc(C(=O)OCC(=O)Nc2nccs2)c2ccccc2n1,8.33% (inactive)
16,COCCNC(=S)N(C)[C@H]1C[C@H]2c3[nH]c4ccccc4c3CCN2C[C@H]1[C@H](C)O,-2.52% (inactive)
17,O=C(NCc1ccc(Cl)cc1)C1CCCN(c2nc3ccccc3o2)C1 (configuration not stated),-3.29% (inactive)
18,COc1ccc(Cl)cc1NC(=O)CN(C)Cc1ccc(OC)c(OC)c1,0.39% (inactive)
19,COc1nc(Oc2ccc(=O)n(C)n2)nc(N(C)C)n1,-3.73% (inactive)
20,O=C(NS(=O)(=O)c1cccs1)[C@H]1O[C@@H](n2ccc(=O)[nH]c2=O)[C@H](O)[C@@H]1O,3.05% (inactive)
21,N#Cc1ccccc1OC[C@@H](O)CN1CCC(C(O)(c2ccccc2)c2ccccc2)CC1,0.72% (inactive)
22,COc1ccc(-c2ccc(CCC(=O)O)n2NC(=O)c2ccc(C(C)(C)C)cc2)cc1,-1.3% (inactive)

row,SMILES,inhibition
1,O=C1C(=O)N(Cc2ccc(-c3ccsc3)cc2)c2ccc(OC(F)(F)F)cc21,-3.46% (inactive)
2,COCCNC(=O)Nc1ccc2nc(-c3ccco3)c(-c3ccco3)nc2c1,53.7% (active)
3,C[C@H](O)[C@@H]1CN2CCc3ccc(-c4ccc5c(c4)OCO5)cc3[C@@H]2C[C@@H]1N(C)C(=O)C1CCCCC1,-1.38% (inactive)
4,Cc1cccc(NC(=O)C[C@H]2CC[C@H]3[C@@H](COc4ccc(NC(=O)Nc5ccccc5)cc4C(=O)N3C)O2)c1,14.6% (active)
5,CCC(NC(=O)C1C2C=CC3(CN(Cc4ccccc4)C(=O)C13)O2)c1ccccc1 (configuration not stated),0.25% (inactive)
6,COC(=O)CN1C(=O)N/C(=C/c2ccc(OC)c(C)c2OC)C1=O,-3.97% (inactive)
7,COCCN1CCN(C(=O)c2cc(COc3ccc(F)cc3Cl)on2)CC1,2.22% (inactive)
8,C=CCN(C(=O)[C@@H](CCCC)[C@@H](O)c1ccc(Cl)cc1)c1ccccc1,15.9% (active)
9,CCn1c2ccccc2c2cc(NC(=O)CSc3nnc(-c4ccccc4)n3-c3ccc(C)cc3)ccc21,1.63% (inactive)
10,C[C@@H]1ON(C)[C@H]2C[C@H]3c4cc(N5CCOCC5)ccc4CCN3C[C@@H]12,-5.34% (inactive)
11,Cc1cc(C)c(S(=O)(=O)NCC2CCC(C(=O)NCc3ccc4c(c3)OCO4)CC2)c(C)c1 (configuration not stated),1.75% (inactive)
12,Cc1nn(-c2ncc(C(F)(F)F)cc2Cl)c(=O)n1-c1ccccc1,3.32% (inactive)
13,O=C(C[C@H]1C(=O)N(c2ccc(F)c(F)c2)C[C@@H]1Cc1ccccc1)Nc1ccccc1,5.88% (inactive)
14,c1ccc2cc3c(NCCN4CCOCC4)ccnc3cc2c1,15.3% (active)
15,COc1ccc(-n2cc(-c3ccccc3)c3c(=S)nc[nH]c32)cc1,14% (active)
16,O=S1(=O)c2c(cccc2N2CCSCC2)Oc2ccccc2CN1Cc1cn(Cc2ccc(F)cc2)nn1,-0.08% (inactive)
17,COC(=O)c1ccc2nc(-c3ccc(F)cc3)c(Cc3ccc(C)cc3)n2c1,3.12% (inactive)
18,COC(=O)c1cn(C)c2ccc(S(=O)(=O)N3CC(C)CC(C)C3)cc2c1=O (configuration not stated),21.1% (active)
19,CN(C)[C@@H]1C(=O)C(C(N)=O)=C(O)[C@@]2(O)C(=O)C3=C(O)c4c(O)ccc(Cl)c4[C@@H](O)[C@H]3C[C@@H]12,17.8% (active)
20,CC(OC(=O)c1ccc(S(=O)(=O)N2CCOCC2)cc1)c1ccccc1 (configuration not stated),5.42% (inactive)
21,C=CC1=C(C(=O)O)N2C(=O)[C@@H](NC(=O)/C(=N\OCC(=O)O)c3csc(N)n3)[C@H]2SC1,52.4% (active)
22,O=C(CSc1nc2ccccc2nc1N1CCCCC1)N1CCN(S(=O)(=O)c2cccc([N+](=O)[O-])c2)CC1,-6.32% (inactive)

row,SMILES,inhibition
1,CCSc1ccccc1C(=O)NCc1ccc(OC)cc1,-9.91% (inactive)
2,CCN(CC)CCOc1ccc2c(c1)C(=NNC(=O)c1ccccn1)c1cc(OCCN(CC)CC)ccc1-2,109% (active)
3,COC(=O)[C@]12C[C@H](CC(=O)NCc3ccc(OC)c(OC)c3)C(=O)N(Cc3ccccc3)C1=C[C@H](C(C)C)O[C@@H]2C1CC1,-2.93% (inactive)
4,Cc1nc(S(=O)(=O)c2ccc(Br)cc2)nc2c1CCC2,1.36% (inactive)
5,C[C@@H]1CN([C@@H](C)CO)C(=O)c2cccc(NC(=O)Nc3cccc4ccccc34)c2O[C@H]1CN(C)S(=O)(=O)c1ccccc1F,-5.98% (inactive)
6,O=C(NCCO)C(=O)NCC(c1ccc2c(c1)OCO2)N1CCN(c2ccc(F)cc2)CC1 (configuration not stated),0.87% (inactive)
7,O=C(Nc1c2c(nn1-c1ccccc1)CS(=O)(=O)C2)C1CCCC1,2.43% (inactive)
8,Cc1ccc(CNC(=O)CC(NC(=O)c2ccccc2)c2ccccc2)cc1 (configuration not stated),-3.58% (inactive)
9,COC(=O)c1ccc2nc(-c3ccccc3)c(Cc3ccc(OC)cc3C)n2c1,10.6% (inactive)
10,COc1ccc(-c2noc(CCCC(=O)NC3CCCC3)n2)cc1OC,-2.51% (inactive)
11,Cc1ccc(N(C(=O)c2snc(C(N)=O)c2N)C(C(=O)NCC2CCCO2)c2c[nH]c3ccccc23)cc1 (configuration not stated),0.5% (inactive)
12,N#Cc1ccccc1CN1C(=O)S/C(=C/c2cccn2-c2cccc(C(=O)O)c2)C1=O,10.6% (inactive)
13,C=CCN(Cc1ccc2c(c1)OCO2)C(C#CC1CC1)C(C)(C)C (configuration not stated),3.04% (inactive)
14,Cc1ccc(-c2noc(CCC(=O)Nc3ccccc3N3CCN(C)CC3)n2)cc1,-4.01% (inactive)
15,CCOC(=O)C1C(c2ccc(O)cc2)NC(=O)NC1(O)C(F)(F)F (configuration not stated),-5.62% (inactive)
16,O=C(CNC(=O)c1ccccc1)OC(C(=O)Nc1cc([N+](=O)[O-])ccc1F)c1ccccc1 (configuration not stated),0.02% (inactive)
17,CCC(=O)c1c(CC)c2n3c1=CC[C@H]3CC(Br)C=2 (some centres not stated),1.67% (inactive)
18,O=C1/C(=C\c2ccc([N+](=O)[O-])cc2)CS(=O)(=O)C/C1=C/c1ccc([N+](=O)[O-])cc1,-5.61% (inactive)
19,Cc1c(CN2CCC(C)CC2)c(=O)n(-c2ccccc2)n1C,2.32% (inactive)
20,CCCCCN1CCCCC(NC(=O)C(C)CCC)C1=O (configuration not stated),0.39% (inactive)
21,CCOC(=O)C1CCCN(C(=O)c2ccc(N(C)C)cc2)CC1 (configuration not stated),7.99% (inactive)
